For experiment [1], the target named is Paired box protein Pax-6 (Homo sapiens) (UniProt P26367). Nature of the experiment: ATG_Pax6_CIS: Attagene CIS-FACTORIAL HepG2 Assay for human Paired Box 6 (PAX6) (AID 2282956). Conditions: HepG2 CIS-FACTORIAL PAX6 reporter transcription, RNA readout; actives raise or lower the signal. An outline of the steps: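 Values derive from bidirectional curve fitting of reporter mRNA signal relative to DMSO. HepG2 cells bearing transfected cis-regulated MRTUs were exposed for 24 h; transcripts were read by RT-PCR and capillary electrophoresis.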

Experiment [2] is described as follows: ATG_PXRE_CIS: Attagene CIS-FACTORIAL HepG2 Assay for human Pregnane X Receptor Element (PXRE) (AID 2282957). Conditions: HepG2 Attagene CIS-FACTORIAL PXRE reporter, mRNA; actives raise or lower the signal. An outline of the steps: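 Using HepG2 transfected with multiple reporter transcription units, endogenous factor-driven transcription was scored as reporter mRNA after 24 h exposure.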

Experiment [3] is described as follows: ATG_RORE_CIS: Attagene CIS-FACTORIAL HepG2 Assay for human RAR-related Orphan Receptor Element (RORE) (AID 2282959). The conditions noted are these: HepG2 Attagene cis-factorial RORE reporter, mRNA; actives raise or lower the signal. The gist of the method:
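A 24-hour exposure of transfected HepG2 hepatoma cells precedes RNA isolation and reporter RT-PCR. Labeled products are digested with HpaI and resolved by capillary electrophoresis, with gain or loss of signal scored relative to DMSO.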

The nature of experiment [4]: ATG_Sox_CIS: Attagene CIS-FACTORIAL HepG2 Assay for human SRY-box transcription factor (SOX) (AID 2282960). The conditions noted are these: HepG2 Attagene cis-factorial SOX reporter, mRNA; actives raise or lower the signal. An outline of the steps: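 HepG2, cis reporter units, 24 h exposure. Reporter mRNA: RT-PCR → FAM labelling → HpaI → CE fluorescence. Bidirectional fit vs DMSO.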

Experiment [5] concerns the target Transcription factor Sp1 (Homo sapiens) (UniProt P08047). Description: ATG_Sp1_CIS: Attagene CIS-FACTORIAL HepG2 Assay for human Specificity Protein 1 (Sp1) (AID 2282961). The conditions noted are these: HepG2 Sp1 cis-reporter transcription, actives raise or lower the signal. An outline of the steps: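 Liver-derived HepG2 cells, cis-element reporter library, 24 h treatment; RNA isolated, cDNA amplified with reporter-specific primers, FAM-labeled fragments sized on capillary analyzer. DMSO baseline, bidirectional curve fit.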

A short description of experiment [6]: ATG_SREBP_CIS: Attagene CIS-FACTORIAL HepG2 Assay for human Sterol Regulatory Element Binding (SREBP) (AID 2282962). The conditions noted are these: HepG2 Attagene cis-factorial SREBP reporter, mRNA; actives raise or lower the signal. An outline of the steps: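 Values derive from bidirectional curve fitting with DMSO as baseline. The underlying measurement is reporter mRNA from cis-element-regulated units in transiently transfected HepG2, quantified by RT-PCR and capillary electrophoresis after 24 h exposure.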

Experiment [7] concerns the target Signal transducer and activator of transcription 3 (Homo sapiens) (UniProt P40763). Nature of the experiment: ATG_STAT3_CIS: Attagene CIS-FACTORIAL HepG2 Assay for human Signal Transducer and Activator of Transcription 3 (STAT3) (AID 2282963). Conditions: HepG2, Attagene cis-factorial STAT3 reporter transcription; actives raise or lower the signal. An outline of the steps: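 Cis-factorial format: endogenous transcription factors in HepG2 drive transfected reporter units. After 24 h treatment, reporter RNA was reverse-transcribed, amplified, FAM-labelled and HpaI-digested before CE analysis; activity scored in both directions against DMSO.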

Experiment [8] can be described thus: ATG_TA_CIS: Attagene CIS-FACTORIAL HepG2 Assay for human TA Basal Promoter (AID 2282964). The conditions noted are these: HepG2 Attagene CIS-factorial TA basal promoter reporter; actives raise or lower the signal. The gist of the method:
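Background internal-marker endpoint from a 52-component HepG2 cis-reporter panel. Cells treated 24 h; reporter transcripts quantified via RT-PCR and CE fluorescence against DMSO baseline.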

A short description of experiment [9]: ATG_TCF_b_cat_CIS: Attagene CIS-FACTORIAL HepG2 Assay for human T-Cell-Factor with beta-catenin (TCF/b-cat) (AID 2282965). Conditions: HepG2 TCF/beta-catenin cis-reporter transcription, actives raise or lower the signal. The gist of the method: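 Endogenous transcription factor activity is captured through cis-promoter reporter constructs transiently introduced into human HepG2 liver cells. Induced reporter mRNA is measured after 24 h and fitted bidirectionally relative to DMSO.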

Experiment [10] in a line: ATG_TAL_CIS: Attagene CIS-FACTORIAL HepG2 Assay for human TAL Basal Promoter (AID 2282966).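 Further: background control endpoint measuring basal TAL promoter reporter mRNA not a specific factor.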 The conditions noted are these: HepG2 Attagene cis-factorial TAL promoter reporter; actives raise or lower the signal. The gist of the method:
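After 24 hours of chemical exposure, transfected HepG2 cells yielded RNA that was converted to 6-FAM-labelled, HpaI-digested reporter fragments for capillary electrophoresis. Values derive from bidirectional fitting against DMSO controls.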

Experiment [11] in a line: ATG_TGFb_CIS: Attagene CIS-FACTORIAL HepG2 Assay for human Transforming Growth Factor (TGF) (AID 2282967). The conditions noted are these: HepG2 Attagene CIS TGFb reporter, mRNA transcription; actives raise or lower the signal. The gist of the method: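 Liver HepG2 line, cis-factorial reporter panel, 24 h dosing. Quantitation: RT-PCR products labeled with 6-FAM, cut with HpaI, resolved by capillary electrophoresis; DMSO-referenced bidirectional analysis.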

Experiment [12] is described as follows: ATG_VDRE_CIS: Attagene CIS-FACTORIAL HepG2 Assay for human Vitamin D Receptor Element (VDRE) (AID 2282968). The conditions noted are these: HepG2 VDRE cis-reporter transcription, actives raise or lower the signal. The gist of the method:
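Measures endogenous factor activity through cis-element-driven reporter transcripts in transiently transfected HepG2. Cells are treated 24 h; reporter mRNA is quantified by RT-PCR and capillary electrophoresis; fitting is bidirectional.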

In experiment [13] the target is Nuclear receptor subfamily 1 group I member 3 (Homo sapiens) (UniProt Q14994). Description: ATG_CAR_TRANS: Attagene TRANS-FACTORIAL HepG2 Assay for human Constitutive Androstane Receptor (CAR) (AID 2282969; active means hit-call score of the fitted dose curve at least 0.9, where 1 is the maximum;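 further: activators raise reporter mRNA above DMSO so AC50 marks induction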). The conditions noted are these: HepG2 Attagene TRANS-FACTORIAL CAR reporter. An outline of the steps: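 Signal is reporter mRNA induction relative to DMSO, measured 24 h after dosing by RT-PCR with fluorescent primer extension and capillary electrophoresis. Human HepG2 liver cells carried transiently transfected chimeric NR-Gal4/GAL4-UAS reporter constructs.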

Experiment [14] concerns the target Estrogen receptor (Homo sapiens) (UniProt P03372). Description: ATG_ERa_TRANS: Attagene TRANS-FACTORIAL HepG2 Assay for human Estrogen Receptor alpha (ERa) (AID 2282970; active means hit-call score of the fitted dose curve at least 0.9, where 1 is the maximum). The conditions noted are these: HepG2 Attagene TRANS ERa GAL4 reporter, mRNA. An outline of the steps: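 Liver-derived HepG2 cells expressing chimeric nuclear receptor-Gal4 proteins from transient transfection were exposed for 24 hours. Gain of reporter mRNA signal versus DMSO, read by capillary electrophoresis of FAM-labelled PCR products, was recorded.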

The target in experiment [15] is X-box-binding protein 1 (Homo sapiens) (UniProt P17861). Description: ATG_Xbp1_CIS: Attagene CIS-FACTORIAL HepG2 Assay for human X-box Binding Protein 1 (XBP1) (AID 2282972). Conditions: HepG2 XBP1 cis-element reporter, Attagene multiplex; actives raise or lower the signal. The gist of the method: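 Human hepatoma HepG2, cis-element reporter system, 24 h treatment; mRNA quantified by RT-PCR/CE fluorescence; fit relative to DMSO.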

Experiment [16] in a line: ATG_M_19_TRANS: Attagene TRANS-FACTORIAL HepG2 Assay for M19 Transcription Factor (Internal Marker) (AID 2282974; active means hit-call score of the fitted dose curve at least 0.9, where 1 is the maximum). The conditions noted are these: HepG2 Attagene TRANS-FACTORIAL M19 internal marker reporter. The gist of the method:
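Transfected HepG2 (GAL4-UAS MRTUs), 24 h compound, TriZol RNA, DNase-treated RT, reporter PCR, FAM label, HpaI digest, CE fluorescence; gain vs DMSO.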

Experiment [17] is described as follows: ATG_GAL4_TRANS: Attagene TRANS-FACTORIAL HepG2 Assay for GAL4 (Internal Marker) (AID 2282976; active means hit-call score of the fitted dose curve at least 0.9, where 1 is the maximum). Conditions: HepG2 Attagene TRANS GAL4 internal marker reporter. The gist of the method: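 First, HepG2 cells were transfected with reporter units under GAL4-UAS control. Next, they were treated with chemical for 24 h. Finally, RNA was reverse-transcribed, PCR-amplified, FAM-labelled and resolved by capillary electrophoresis, with induction scored against DMSO.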

Experiment [18] in a line: ATG_PPRE_CIS: Attagene CIS-FACTORIAL HepG2 Assay for human Peroxisome Proliferator-activated Response Element (PPRE) (AID 2282958). Conditions: HepG2 PPRE cis-element reporter, Attagene transcription factor profiling; actives raise or lower the signal. An outline of the steps: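 PPRE activity in HepG2: transient cis-reporter transfection, 24 h compound incubation, reporter mRNA by RT-PCR and CE fluorescence; gain/loss fitted against DMSO.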

Experiment [19] has as its target Steroid hormone receptor ERR1 (Homo sapiens) (UniProt P11474). Description: ATG_ERRa_TRANS: Attagene TRANS-FACTORIAL HepG2 Assay for human Estrogen-Related Receptor alpha (ERRa) (AID 2282971; active means hit-call score of the fitted dose curve at least 0.9, where 1 is the maximum). Conditions: HepG2 Attagene TRANS reporter, ERRa transactivation. The gist of the method:
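Reporter transcript induction was quantified by RT-PCR and capillary electrophoresis of FAM-labelled, HpaI-cut products after 24 h treatment of HepG2 cells carrying transiently transfected GAL4-UAS reporter units and an exogenous ERRa-Gal4 fusion; activity scored as increase over DMSO.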

Experiment [20] has as its target Estrogen-related receptor gamma (Homo sapiens) (UniProt P62508). Description: ATG_ERRg_TRANS: Attagene TRANS-FACTORIAL HepG2 Assay for human Estrogen-Related Receptor gamma (ERRg) (AID 2282977; active means hit-call score of the fitted dose curve at least 0.9, where 1 is the maximum;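 further: hits increase reporter signal over DMSO so potencies reflect activators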). Conditions: HepG2 Attagene TRANS reporter, ERRg transactivation. An outline of the steps: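 Readout: fluorescent reporter-mRNA fragments resolved by capillary electrophoresis after RT-PCR and HpaI cut. Cells: transiently transfected HepG2 carrying GAL4-UAS reporters driven by exogenous NR-Gal4 chimeras, dosed 24 h. Activity fitted upward relative to DMSO baseline.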

Records with an inconclusive call do not appear. Activity calls are given as the source filed them. How the source made its calls, unless noted: active means hit-call score of the fitted dose curve at least 0.9, where 1 is the maximum; inactive means score below 0.9.

Outcome and AC50 data for six molecules are collected here from PubChem BioAssay (EPA / NIEHS).

For orientation: AC50 means the concentration giving half of the maximal activity seen.

Chain of Signal transducer and activator of transcription 3 (Homo sapiens) (P40763 whole entry, looked up): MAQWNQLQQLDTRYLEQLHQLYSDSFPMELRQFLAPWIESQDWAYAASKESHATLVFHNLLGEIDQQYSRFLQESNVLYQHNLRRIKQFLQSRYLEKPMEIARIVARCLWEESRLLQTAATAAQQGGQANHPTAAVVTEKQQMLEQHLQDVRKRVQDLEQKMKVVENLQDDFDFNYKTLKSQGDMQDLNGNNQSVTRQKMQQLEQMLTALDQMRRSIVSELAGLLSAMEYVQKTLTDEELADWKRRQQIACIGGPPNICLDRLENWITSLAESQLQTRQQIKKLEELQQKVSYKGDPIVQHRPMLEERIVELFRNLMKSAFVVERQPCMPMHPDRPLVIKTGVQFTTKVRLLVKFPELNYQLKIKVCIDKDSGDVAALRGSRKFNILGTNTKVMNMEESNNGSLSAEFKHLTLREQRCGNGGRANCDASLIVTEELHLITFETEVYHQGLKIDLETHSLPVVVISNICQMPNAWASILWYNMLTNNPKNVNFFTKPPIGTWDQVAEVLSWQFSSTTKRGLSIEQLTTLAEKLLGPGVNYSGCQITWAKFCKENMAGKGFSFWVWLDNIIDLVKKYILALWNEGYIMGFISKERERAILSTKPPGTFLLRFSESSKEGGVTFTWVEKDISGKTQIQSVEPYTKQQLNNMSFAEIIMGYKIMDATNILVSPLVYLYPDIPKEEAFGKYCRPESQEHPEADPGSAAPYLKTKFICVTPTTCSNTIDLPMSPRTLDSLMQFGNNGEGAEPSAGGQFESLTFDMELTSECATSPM
Chain of X-box-binding protein 1 (Homo sapiens) (P17861 whole entry, looked up): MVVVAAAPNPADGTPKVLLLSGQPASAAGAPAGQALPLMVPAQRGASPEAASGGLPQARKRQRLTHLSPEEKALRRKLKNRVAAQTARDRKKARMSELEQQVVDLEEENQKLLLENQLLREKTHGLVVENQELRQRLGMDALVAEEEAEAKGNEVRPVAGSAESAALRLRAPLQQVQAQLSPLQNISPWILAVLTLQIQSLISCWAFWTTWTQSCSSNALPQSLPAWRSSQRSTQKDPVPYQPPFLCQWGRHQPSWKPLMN
Chain of Transcription factor Sp1 (Homo sapiens) (P08047 whole entry, looked up, the tested form may be a part): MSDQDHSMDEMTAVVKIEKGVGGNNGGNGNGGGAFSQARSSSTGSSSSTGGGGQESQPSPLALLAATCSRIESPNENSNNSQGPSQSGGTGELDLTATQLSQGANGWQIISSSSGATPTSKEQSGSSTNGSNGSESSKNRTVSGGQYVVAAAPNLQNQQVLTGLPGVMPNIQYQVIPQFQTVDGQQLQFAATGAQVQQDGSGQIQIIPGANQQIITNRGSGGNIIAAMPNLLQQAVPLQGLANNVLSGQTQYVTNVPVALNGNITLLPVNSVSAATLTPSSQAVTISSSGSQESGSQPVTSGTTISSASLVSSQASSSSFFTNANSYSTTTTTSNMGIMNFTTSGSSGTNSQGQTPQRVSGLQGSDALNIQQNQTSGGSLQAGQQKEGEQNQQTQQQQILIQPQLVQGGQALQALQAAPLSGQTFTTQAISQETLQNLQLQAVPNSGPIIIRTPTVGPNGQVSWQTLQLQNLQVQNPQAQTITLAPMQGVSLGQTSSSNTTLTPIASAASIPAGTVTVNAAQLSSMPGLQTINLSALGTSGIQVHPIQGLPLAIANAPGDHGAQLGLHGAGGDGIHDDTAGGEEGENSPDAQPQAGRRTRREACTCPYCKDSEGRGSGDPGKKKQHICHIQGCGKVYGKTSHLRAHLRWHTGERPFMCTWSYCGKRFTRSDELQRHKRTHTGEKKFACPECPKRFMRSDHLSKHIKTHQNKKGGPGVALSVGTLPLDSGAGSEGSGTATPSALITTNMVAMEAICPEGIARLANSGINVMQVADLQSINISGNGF
Chain of Paired box protein Pax-6 (Homo sapiens) (P26367 whole entry, looked up): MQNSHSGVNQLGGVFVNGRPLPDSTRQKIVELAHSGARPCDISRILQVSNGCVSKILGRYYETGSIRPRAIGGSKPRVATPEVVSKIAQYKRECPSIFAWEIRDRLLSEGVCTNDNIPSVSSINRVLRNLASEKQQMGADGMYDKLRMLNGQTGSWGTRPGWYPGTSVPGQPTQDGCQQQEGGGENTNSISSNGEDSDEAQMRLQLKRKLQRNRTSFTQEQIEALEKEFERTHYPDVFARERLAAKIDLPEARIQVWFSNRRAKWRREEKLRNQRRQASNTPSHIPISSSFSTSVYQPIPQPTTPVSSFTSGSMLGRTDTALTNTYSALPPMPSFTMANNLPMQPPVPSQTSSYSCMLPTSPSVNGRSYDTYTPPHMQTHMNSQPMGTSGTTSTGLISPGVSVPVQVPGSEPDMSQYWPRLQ
Chain of Estrogen receptor (Homo sapiens) (P03372 whole entry, looked up, the tested form may be a part): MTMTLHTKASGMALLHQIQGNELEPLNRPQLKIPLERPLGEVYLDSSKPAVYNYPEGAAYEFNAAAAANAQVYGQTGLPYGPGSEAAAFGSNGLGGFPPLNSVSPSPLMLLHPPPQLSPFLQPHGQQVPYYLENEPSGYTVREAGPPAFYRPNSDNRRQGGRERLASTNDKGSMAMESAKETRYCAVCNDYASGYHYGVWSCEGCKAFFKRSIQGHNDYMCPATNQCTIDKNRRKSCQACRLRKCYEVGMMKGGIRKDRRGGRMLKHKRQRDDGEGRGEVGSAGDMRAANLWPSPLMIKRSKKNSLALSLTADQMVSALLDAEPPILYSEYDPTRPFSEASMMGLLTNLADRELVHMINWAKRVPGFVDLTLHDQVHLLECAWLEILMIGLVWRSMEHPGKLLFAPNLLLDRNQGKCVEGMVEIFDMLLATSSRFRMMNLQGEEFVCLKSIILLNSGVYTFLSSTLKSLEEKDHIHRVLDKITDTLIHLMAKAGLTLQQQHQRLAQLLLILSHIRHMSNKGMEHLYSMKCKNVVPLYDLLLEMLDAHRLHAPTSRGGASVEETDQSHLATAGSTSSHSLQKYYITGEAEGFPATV
Chain of Nuclear receptor subfamily 1 group I member 3 (Homo sapiens) (Q14994 whole entry, looked up, the tested form may be a part): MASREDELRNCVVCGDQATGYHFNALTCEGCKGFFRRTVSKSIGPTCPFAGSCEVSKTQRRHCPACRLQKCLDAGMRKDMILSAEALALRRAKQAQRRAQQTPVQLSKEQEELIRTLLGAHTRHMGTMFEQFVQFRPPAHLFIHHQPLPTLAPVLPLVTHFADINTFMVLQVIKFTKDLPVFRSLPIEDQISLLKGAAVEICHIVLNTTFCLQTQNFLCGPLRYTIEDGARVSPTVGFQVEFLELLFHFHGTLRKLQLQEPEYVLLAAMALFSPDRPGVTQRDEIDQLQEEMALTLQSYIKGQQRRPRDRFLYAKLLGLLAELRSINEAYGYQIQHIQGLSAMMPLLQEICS
Chain of Steroid hormone receptor ERR1 (Homo sapiens) (P11474 whole entry, looked up, the tested form may be a part): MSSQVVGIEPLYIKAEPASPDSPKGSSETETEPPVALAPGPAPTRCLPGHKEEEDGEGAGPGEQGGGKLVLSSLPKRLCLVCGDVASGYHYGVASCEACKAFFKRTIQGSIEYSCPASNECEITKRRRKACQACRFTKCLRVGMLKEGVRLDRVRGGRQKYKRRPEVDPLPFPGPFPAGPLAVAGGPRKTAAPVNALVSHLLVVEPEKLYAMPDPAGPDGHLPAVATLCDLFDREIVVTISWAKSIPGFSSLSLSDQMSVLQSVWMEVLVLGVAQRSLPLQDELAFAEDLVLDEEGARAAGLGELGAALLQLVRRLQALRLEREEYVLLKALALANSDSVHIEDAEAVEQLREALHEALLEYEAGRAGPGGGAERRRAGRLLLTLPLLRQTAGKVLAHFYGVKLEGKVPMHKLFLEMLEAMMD
Chain of Estrogen-related receptor gamma (Homo sapiens) (P62508 whole entry, looked up, the tested form may be a part): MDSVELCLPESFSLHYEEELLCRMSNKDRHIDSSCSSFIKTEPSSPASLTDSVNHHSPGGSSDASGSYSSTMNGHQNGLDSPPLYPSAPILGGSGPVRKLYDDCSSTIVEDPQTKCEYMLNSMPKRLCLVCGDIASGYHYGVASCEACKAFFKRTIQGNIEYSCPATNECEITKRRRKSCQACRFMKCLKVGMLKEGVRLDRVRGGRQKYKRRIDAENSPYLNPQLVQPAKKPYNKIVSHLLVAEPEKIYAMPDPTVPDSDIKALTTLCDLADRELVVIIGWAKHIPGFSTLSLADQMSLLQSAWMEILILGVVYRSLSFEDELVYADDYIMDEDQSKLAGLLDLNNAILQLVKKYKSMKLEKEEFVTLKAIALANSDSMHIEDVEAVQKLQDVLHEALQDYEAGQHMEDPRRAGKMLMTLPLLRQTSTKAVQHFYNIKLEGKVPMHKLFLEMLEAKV

`O=C1C(N(CO)C(=O)NCO)N(CO)C(=O)N1CO` (stereo not given): the molecule was classed as inactive in experiment [1], in [2], in [3], in [4], in experiment [5] and in [6]. In addition, the molecule was called inactive in experiment [7], in experiment [8], in experiment [9], in experiment [10], in [11] and in experiment [12]. Further, the call in experiment [13], in experiment [14], in [15], in experiment [16] and in experiment [17] was inactive.
For `C=CC(=O)OCCOC(=O)C=C`, the AC50 in experiment [1] was 14.9 µM (active); in experiment [2] it was 26.5 µM (active); in experiment [3], 27.3 µM (active); in experiment [5] it was 25.3 µM (active); in experiment [9], 26.7 µM (active); in experiment [12] it was 10.5 µM (active). Besides, the molecule was classed as inactive in experiment [4], in experiment [6], in [7], in experiment [8], in experiment [10] and in [11]. Besides, the call in experiment [15] was inactive.
Turning to `COCc1c(C(C)C)nc(C(C)C)c(/C=C/[C@@H](O)C[C@@H](O)CC(=O)O)c1-c1ccc(F)cc1`, the result in experiment [1], in experiment [4], in experiment [6], in experiment [7], in experiment [8] and in experiment [10] was inactive. The molecule was classed as inactive in experiment [11], in experiment [15], in experiment [16] and in experiment [17]. Besides, the half-maximal activity concentration (AC50) in [2] was 2.12 µM (active); in experiment [18] it was 1.67 µM (active); in [12] it was 2.34 µM (active).
Regarding `CC1=Nc2ccc3ccccc3c2C1(C)C`, the molecule was called inactive in [1], in experiment [3], in experiment [4], in [5], in [7] and in experiment [8]. Moreover, the outcome in experiment [9], in [10], in [11], in experiment [19], in experiment [15] and in [16] was inactive. The molecule was called inactive in [17] and in experiment [20]. Moreover, the AC50 in experiment [2] is 1.78 µM (active); in experiment [6], 100 µM (active); in experiment [14], 17.1 µM (active).
Turning to `COc1ccc(NC(C)=O)cc1N`, the outcome in experiment [1], in experiment [2], in experiment [18], in experiment [4], in experiment [5] and in experiment [6] was inactive. The molecule was classed as inactive in experiment [7], in experiment [8], in [9], in experiment [10], in experiment [11] and in experiment [15].
For `O=C(Cl)c1cc(C(=O)Cl)cc(C(=O)Cl)c1`, the molecule was called inactive in [1], in experiment [4], in experiment [5], in [6], in experiment [7] and in [8]. Moreover, the result in experiment [9], in experiment [10] and in experiment [15] was inactive. The half-maximal activity concentration (AC50) in [2] was 47.6 µM (active); in [18], 100 µM (active); in [11], 132 µM (active); in [12], 46 µM (active).
